Rows were chosen to be rich in hits. Some 2.4% of all compounds tested hit in one or more screens of this group.
Pol iota inh – inhibitors of human DNA polymerase iota; Q9UNA4; Potency, µM (series often up to 115 µM), inactives show at the top dose activity, negative = inhibition, usual class: inhibitors; Pol iota fluorescent replication assay, 10 min; AID 588590; actives 1% (n = 390,000)
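Pol iota at 10 nM preincubated 15 min with compounds at room temperature; reaction started with fluorescent substrate, 50 nM final. Fluorescence read kinetically at 0 and 10 min; buffer-only wells as negative control.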
Pol eta inh – blocks human DNA polymerase eta activity; recombinant Pol eta, fluorescent DNA replication assay; actives 1.2% (n = 390,000); Q9Y253; Potency, µM (series often up to 114 µM), without a hit: at the top dose activity change, negative = inhibition, hits mostly inhibitors; AID 588591; further: on the % scale 0 is the no-effect control and ±100 the full control effect
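Pol eta at 10 nM preincubated with compounds 15 min at room temperature; reaction started with fluorescent substrate (50 nM final) and read kinetically at 0 and 10 min.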
WRN helicase inh – inhibitors of human WRN helicase; Q14191; Potency, µM (doses to about 114 µM), without a hit: top-dose activity change, negative = inhibition, hits mostly inhibitors; WRN helicase unwinding, fluorescent forked duplex, kinetic; actives 0.46% (n = 360,000); further: on the % scale 0 is the no-effect control and ±100 the full control effect; nearly all actives have a fitted effect of over 55% in size
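WRN at 20 nM final was preincubated with compound for 15 min at room temperature; reaction started with 100 nM forked duplex oligonucleotide carrying fluorophore and quencher plus 2 mM ATP (final). Unwinding followed kinetically by red fluorescence (ex 525/em 598 nm).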
FEN1 inhibitor – blocks human flap endonuclease 1; actives 0.35% (n = 390,000); Recombinant FEN1 flap cleavage, fluorescence, 15 min; Potency, µM (titrated, usually from 114 µM), for the others: top-dose activity change, negative = inhibition, usual class: inhibitors; P39748; further: on the % scale 0 is the no-effect control and ±100 the full control effect; nearly all actives have a fitted effect of over 65% in size
Target sequence (P39748 whole entry, looked up): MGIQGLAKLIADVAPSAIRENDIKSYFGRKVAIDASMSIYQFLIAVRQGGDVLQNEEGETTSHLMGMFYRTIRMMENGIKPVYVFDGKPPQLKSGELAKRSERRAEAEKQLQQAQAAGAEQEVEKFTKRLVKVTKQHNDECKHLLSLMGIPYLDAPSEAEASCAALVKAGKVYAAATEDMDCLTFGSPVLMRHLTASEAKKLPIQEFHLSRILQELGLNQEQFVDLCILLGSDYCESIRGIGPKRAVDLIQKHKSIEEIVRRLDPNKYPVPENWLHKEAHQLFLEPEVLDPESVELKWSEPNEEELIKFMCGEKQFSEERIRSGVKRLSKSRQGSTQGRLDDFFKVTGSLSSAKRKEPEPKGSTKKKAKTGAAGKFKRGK
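Concentration–response screening of FEN1 (10 nM): 15 min compound preincubation at room temperature, reaction started with 50 nM substrate and read at 0 and 15 min. Corrected, normalized data were fitted by a four-parameter Hill equation.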
Pol kappa inh – inhibitors of human DNA polymerase kappa | AID 588579 | actives 0.53% (n = 400,000) | Potency, µM (titrated, usually from 107 µM), without a hit: at the highest dose activity, negative = inhibition, most hits filed as inhibitors | purified Pol kappa, fluorescent DNA synthesis assay, 10 min; further: on the % scale 0 is the no-effect control and ±100 the full control effect
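10 nM Pol kappa preincubated 15 min at room temperature with compounds, then reaction started with substrate at 50 nM final. Fluorescence read kinetically at 0 and 10 min; buffer-only wells served as negative control.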
Pol beta inh – blocks human DNA polymerase beta activity; P06746; Pol beta primer extension/strand displacement, fluorescence kinetic; Potency, µM (doses to about 114 µM), inactives show at the highest dose activity change, negative = inhibition, actives largely listed as inhibitors; actives 1.3% (n = 340,000); further: on the % scale 0 is the no-effect control and ±100 the full control effect
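Kinetic readout of DNA synthesis with strand displacement by Pol beta. Compound and 10 nM enzyme sit 15 min at room temperature; 50 nM substrate starts the reaction, read immediately and at 10 min.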
* marks the source's active call; other numbers are inactive results; ? = inconclusive; . = no result given; ! = not active in a repeat; [ ] = remark or other dose. The call rests on the fitted dose curve; in most records, active means well fitted curve in the direction sought with a large enough effect; inconclusive means small, poorly fitted or top-dose-only effect, or another doubt; inactive means no such curve, though single readings can be large; an effect the other way counts as inactive or inconclusive. Potency means the concentration at half of the fitted maximal effect.

SMILES	Pol iota inh	Pol eta inh	WRN helicase inh	FEN1 inhibitor	Pol kappa inh	Pol beta inh
Cc1ccn2c(=O)nc(SCC(=O)N3CCN(c4ccccc4)CC3)nc2c1	50.1µM*	20µM*	-0.8%[11.6 µM]	-10.7%	-13.9%	.
O=C(O)c1cc(-c2ccccc2)nn1Cc1ccccc1	4.7%	-8.1%	.	-8.2%	-7.3%	8.8%
Cc1ccc(Cl)cc1N1CCN(C(=O)c2ccc3c(c2)N(Cc2ccccc2)CCS3)CC1	-1.8%	-16.2%	.	17.3%	-9.4%	1.5%
CNC[C@H](O)c1ccc(O)c(O)c1	?	0.4%[57.1 µM]	.	.	7.08µM*!	-6.7%[57.1 µM]
COc1cc(OC)cc(C(=O)Nc2ccc3nc(N4CCC(C)CC4)cc(C)c3c2)c1	-17.3%	-1.2%	.	-24.1%	-2.6%	21.1%
COc1ccc(OC)c(C2/C(=C(/O)c3ccccc3)C(=O)C(=O)N2Cc2ccco2)c1 (stereo unspecified)	60.6%	-11.6%	-0.9%[57.1 µM]	44.7µM*	-2.7%	20.1%
N#C/C(=C\c1ccc(Cl)cc1)c1nc2ccccc2[nH]1	40.9%	0.0%	.	-13.8%	-10.0%	-0.3%
Cc1ccc(S(=O)(=O)NCC(=O)N(CC(=O)NCc2ccco2)Cc2ccco2)cc1	?	56.2µM*	-7.5%[11.6 µM]	-2.3%	?	1.3%
CCCC1=Nc2cc(C(=O)NCCc3ccccc3)ccc2Sc2ccc(C)cc21	?	?	.	79.4µM*	?	3.0%
COc1ccc(NC(=O)c2ncn(-c3ccccc3)n2)cc1Cl	11.1%	-17.6%	.	3.5%	7.0%	0.0%
Cc1ccc(S(=O)(=O)NN=Cc2c(O)ccc3ccccc23)cc1	.	-18.8%	0.5%	.	.	.
Nc1ccc2nc(-c3ccc(-c4nc5ccc(N)cc5[nH]4)cc3)[nH]c2c1	?	-18.6%	-26.6%[11.6 µM]	?	50.1µM*	-15.2%
Cc1ccc(S(=O)(=O)c2cn(CC(=O)Nc3ccc4c(c3)OCO4)c3ccc(C)cc3c2=O)cc1	15.8%	-15.3%	.	-14.9%	-16.5%	-0.7%
CN(C)C(=O)C#Cc1ccccc1	50.5%	-6.8%	-10.8%	22.1%	2.0%	10.8%
Cc1cc(C)c2c(N)c(C(=O)Nc3ncc(C)s3)sc2n1	-10.7%	-16.4%	-24.7%	?	-24.8%	44.7µM*
COc1ccccc1NC(=O)C1=C(C)Nc2ncnn2C1c1ccccn1 (stereo unspecified)	8.5%	-23.1%	.	-14.0%	1.1%	22.8%
CCC(C)NC(=O)Cn1c(=O)c2cccn2c2ccc(F)cc21 (stereo unspecified)	18.7%	7.6%	.	-3.4%	8.7%	1.6%
CC(=O)c1ccc(NC(=O)Cn2c(=O)n(Cc3ccco3)c(=O)c3sc4ccccc4c32)cc1	-16.3%	7.9%	.	22.3%	-11.7%	-7.1%
CCN(c1ccccc1)S(=O)(=O)c1cc(C(=O)OC(C)C(=O)Nc2ccc3c(c2)OCCO3)ccc1C (stereo unspecified)	?	?	-9.6%[11.6 µM]	1.3%	?	10µM*
O=S(=O)(O)c1ccc(NN=Cc2ccccc2O)cc1	?	31.6µM*	-9.3%[11.6 µM]	-2.2%	-4.5%	.
CCCCCCCC/C=C\CCCCCCCCOC[C@H](COP(=O)([O-])OCC[N+](C)(C)C)OC(C)=O	.	.	.	.	4.4%[19.4 µM]	.
COc1ccc(C(=O)Nc2ccccc2C(=O)O)cc1NC(=O)C(c1ccccc1)c1ccccc1	7.0%	89.1µM*	-12.0%[11.6 µM]	-20.8%	-19.2%	?
Cc1cc2ccccc2n1-c1ccc(C(=O)N2CCCCC2)s1	27.8%	-15.1%	.	-5.1%	-1.1%	0.6%
Cn1ccc(C(=O)Nc2sc3c(c2C#N)CCC3)n1	?	79.4µM*	-8.5%[11.6 µM]	1.2%	-29.7%	-26.4%
CC1C/C(=C/c2ccco2)C(=O)/C(=C/c2ccco2)C1 (stereo unspecified)	.	.	.	.	.	3.55µM*
C[C@H](CCC(=O)NCC(=O)O)C1CC[C@H]2C3CC[C@@H]4C[C@H](O)CC[C@]4(C)C3C[C@H](O)[C@]12C (stereo partly specified)	.	.	.	.	5.3%[19.4 µM]	.
Cc1ccc(-n2c(Cl)c(Cl)nc(Cl)c2=O)cc1	66.4%	-8.6%	22.4µM*	-30.2%	-7.9%	1.5%
O=c1cc(-c2ccc(Cl)cc2)[nH][nH]1	1.58µM*	-4.5%	-1.7%	-0.5%	-2.6%	-15.3%
CCOC(=O)c1cc2c(=O)n3ccccc3nc2n(Cc2ccco2)c1=NC(=O)c1ccc(OC)cc1	22.4µM*!	-16.0%	0.4%	79.4µM*!	?	33.3%

Assay outcomes (PubChem BioAssay)
